Compound activity from PubChem BioAssay.
HepG2 tox: kills HepG2 cells in TGF-b inhibitor counter-screen; Potency, µM (top dose mostly 46.1 µM), for the others: at the highest dose activity change, negative = cytotoxicity, usual class: cytotoxic; 0.76% of 410,000 active; HepG2 CAGA-GFP viability, ATP luminescence, 18 h
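CellTiter-Glo luminescence gave cytotoxicity after 18 hours at 37 degrees C. The cells were HepG2 CAGA-GFP in 1% FBS DMEM, stimulated with 500 pg/mL TGF-beta after compound addition. %Activity was normalised to no-cell wells (complete cell-killing) and DMSO (no toxicity), and curves were fitted and classified.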
KB-3-1 tox: kills parental KB-3-1 adenocarcinoma cells; 1.4% of 400,000 active; KB-3-1 viability, CellTiter-Glo ATP luminescence, 72 h; Potency, µM (titrated, usually from 46.1 µM), usual class: cytotoxic; AID 1347075; further: on the % scale 0 is the no-effect control and ±100 the full control effect; nearly all actives have a fitted effect of over 60% in size
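Screening of KB-3-1 cells (DMEM, 10% FBS, phenol-red free) ran from lowest to highest compound concentration; after 72 h at 37 °C viability was read luminescently and curves fitted.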
TGFb inhibitor: blocks TGF-b signaling; HepG2 CAGA-GFP TGF-b/SMAD3 reporter, GFP fluorescence, 18 h; TGF-beta stimulated, 500 pg/mL final; Potency, µM (doses to about 46.1 µM), inactives show at the top dose activity, negative = inhibition, usual class: inhibitors; 1.2% of 410,000 active; further: on the % scale 0 is the no-effect control and ±100 the full control effect; nearly all actives have a fitted effect of over 65% in size
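First, reporter cells (HEPG2 CAGA-GFP) rested 2 h at 37 degrees C. Next, compounds were pinned in and TGF-beta added to 500 pg/mL final. After 18 h, GFP was imaged per cell and summed per well.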
KB-V1 cytotox: kills drug-selected multidrug resistant KB-V1 cells; KB-V1 MDR cells viability, CellTiter-Glo, 72 h; Potency, µM (titrated, usually from 46.1 µM), hits mostly cytotoxic; 3.4% of 400,000 active; AID 1347076; further: on the % scale 0 is the no-effect control and ±100 the full control effect; nearly all actives have a fitted effect of over 60% in size
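Following 72 h at 37 degrees C with compound, KB-V1 cell viability was read by CellTiter-Glo luminescence, medium being phenol-red-free DMEM plus 10% FBS; concentration-response parameters came from normalized, curve-fitted qHTS data.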
HT1080 IDH1KD tx: toxicity to HT-1080 IDH1 knockdown cells (counter line); HT-1080 IDH1 knockdown viability, ATP luminescence, 48 h; Potency, µM (doses to about 46.1 µM), for inactives: at the top dose activity, negative = toxicity, actives largely listed as cytotoxic; 2% of 360,000 active; AID 686971;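 further: 0% = DMSO wells and -100% = cell-free medium wells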
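Luminescent ATP read-out (CellTiter-Glo, 10 min at room temperature) after 48 h compound exposure at 37 °C gave viability of IDH1-knockdown HT-1080 cells. Activity was normalised to DMSO and cell-free wells, then fitted as concentration-response curves.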
HT1080NT lethal: kills 2HG-producing HT-1080-NT fibrosarcoma cells; HT-1080-NT fibrosarcoma viability, CellTiter-Glo ATP luminescence, 48 h; Potency, µM (doses to about 46.1 µM), without a hit: at the highest dose activity, negative = less viability, hits mostly cytotoxic; 1.6% of 360,000 active;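 further: NT is the 2HG producing partner of a matched IDH1 knockdown line; 0% = DMSO-treated cells and -100% = media-only wells without cells; nearly all actives have a fitted effect of over 55% in size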
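Read-out is CellTiter-Glo luminescence after 10 minutes at room temperature, following 48 hours' compound treatment of HT-1080-NT cells (750 cells/well, RPMI, 5% FBS, 37 degrees C).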
An asterisk follows results filed as active; ! = not confirmed by another sample. Sampled rows, rich in hits. Any-hit rate of the full collection: about 6.6%. The call rests on the fitted dose curve; in most records, active means well fitted curve in the direction sought with a large enough effect; inconclusive means small, poorly fitted or top-dose-only effect, or another doubt; inactive means no such curve, though single readings can be large; an effect the other way counts as inactive or inconclusive. Potency means the concentration at half of the fitted maximal effect.

Results for Cc1ccc(C(=O)NCCSCc2ccc(Cl)cc2Cl)cc1[N+](=O)[O-] ?
HepG2 tox: -2.6%; KB-3-1 tox: inactive; TGFb inhibitor: inconclusive; KB-V1 cytotox: inactive; HT1080 IDH1KD tx: -0.4%; HT1080NT lethal: -16.5%

What do the screens show for `COc1ccc(Nc2nc(NC(C)(C)C)nc(N3CCCC3)n2)c(OC)c1`?
HepG2 tox: -61.5%; KB-3-1 tox: inactive; TGFb inhibitor: inconclusive; KB-V1 cytotox: 18.4µM*; HT1080 IDH1KD tx: inconclusive; HT1080NT lethal: inconclusive

How did Cc1ccc(-n2nnnc2-c2cnn(-c3ccc(F)cc3)c2C(F)(F)F)cc1 do in these assays?
HepG2 tox: -30.2%; KB-3-1 tox: inconclusive; TGFb inhibitor: -0.4%; KB-V1 cytotox: inconclusive; HT1080 IDH1KD tx: 3.9%; HT1080NT lethal: -20.3%

Results for O=C1c2[nH]nc(-c3ccccc3O)c2C(c2ccccc2F)N1Cc1ccncc1 (configuration not stated) ?
HepG2 tox: 5.0%; KB-3-1 tox: inactive; TGFb inhibitor: 25.4%; KB-V1 cytotox: inconclusive

Results for C=CCN(CC=C)C(=O)c1ccc(OC2CCN(S(=O)(=O)N(C)C)CC2)cc1 ?
HepG2 tox: -21.6%; KB-3-1 tox: inconclusive; TGFb inhibitor: 0.0%; KB-V1 cytotox: 20.6µM*; HT1080 IDH1KD tx: -2.2%; HT1080NT lethal: -2.4%

Results for CC(C)CC(N)c1csc(NC(=O)Nc2ccccc2Cc2ccccc2)n1 (configuration not stated) ?
HepG2 tox: -92.0%; KB-3-1 tox: inconclusive; TGFb inhibitor: inconclusive; KB-V1 cytotox: inconclusive; HT1080 IDH1KD tx: inconclusive; HT1080NT lethal: inconclusive

How did Cc1ccc(S(=O)(=O)NNC(=O)c2cc(C)c(C)cc2N)cc1 do in these assays?
HepG2 tox: -9.1%; KB-3-1 tox: inactive; TGFb inhibitor: -14.2%; KB-V1 cytotox: 16.4µM*; HT1080 IDH1KD tx: 9.7%; HT1080NT lethal: 9.8%

How did COc1cccc(C2C(=O)N(C3CCCCC3)CC(=O)N2Cc2ccc(Cl)cc2)c1 (configuration not stated) do in these assays?
HepG2 tox: -21.4%; TGFb inhibitor: inconclusive

What do the screens show for `O=C(Nc1ccc(NC(=O)c2ccco2)cc1)c1ccco1`?
HepG2 tox: -15.7%; KB-3-1 tox: inactive; TGFb inhibitor: 0.0%; KB-V1 cytotox: inactive; HT1080 IDH1KD tx: -5.8%; HT1080NT lethal: -3.0%

What do the screens show for `CCC(C)NCCOCCOc1ccc(Cl)c(C)c1C` (configuration not stated)?
HepG2 tox: -17.8%; KB-3-1 tox: inconclusive; TGFb inhibitor: -30.2%; KB-V1 cytotox: inconclusive; HT1080 IDH1KD tx: 20.6µM*; HT1080NT lethal: inconclusive

How did CC(=O)c1c(C)[nH]c(C(=O)OCc2ccc(Br)cc2)c1C do in these assays?
HepG2 tox: -15.6%; KB-3-1 tox: inconclusive; TGFb inhibitor: inconclusive; KB-V1 cytotox: 6.51µM*; HT1080 IDH1KD tx: inconclusive; HT1080NT lethal: inconclusive

Results for COc1ccccc1N1CCN(CC(O)COc2cccc3ccccc23)CC1 (configuration not stated) ?
HepG2 tox: -43.9%; KB-3-1 tox: inactive; TGFb inhibitor: 36.1%; KB-V1 cytotox: inconclusive; HT1080 IDH1KD tx: 14.6µM*!; HT1080NT lethal: inconclusive

What do the screens show for `O=C(NCc1ccco1)/C(=C/c1cccc(C(F)(F)F)c1)c1nc2ccccc2[nH]1`?
HepG2 tox: -28.9%; KB-3-1 tox: inconclusive; TGFb inhibitor: -17.5%; KB-V1 cytotox: 20.6µM*; HT1080 IDH1KD tx: inconclusive; HT1080NT lethal: inconclusive

Results for Cc1cc(NC(=O)CSc2nc(C(C)(C)C)nc3ccccc23)no1 ?
HepG2 tox: -59.9%; KB-3-1 tox: inactive; TGFb inhibitor: inconclusive; KB-V1 cytotox: inconclusive; HT1080 IDH1KD tx: 0.9%; HT1080NT lethal: -0.3%
